# Laboratory results: ChEMBL document CHEMBL3988442, “University of Dundee, Small-Polar-MMV Screening Library” (2021)
# For some of these results: Potency and affinity values are given separately.
# Assays:
# Design in all cases: scale not given: direction of the effect not stated beside the values
# [1] = biological target: Protein translocase subunit SecA (Escherichia coli (strain K12)) (UniProt P10408); experiment: Assay to Identify E. coli SecA ATPase Inhibitors; assay type: functional; details: 30 µM
# [2] = biological target: T1, Ubiquitin-activating enzyme e1, putative (Leishmania donovani (strain BPK282A1)) (UniProt E9BSI1); experiment: Leishmania donovani Ubiquitin Activating Enzyme (LdE1); assay type: functional; details: 30 µM
# T1 sequence (whole entry): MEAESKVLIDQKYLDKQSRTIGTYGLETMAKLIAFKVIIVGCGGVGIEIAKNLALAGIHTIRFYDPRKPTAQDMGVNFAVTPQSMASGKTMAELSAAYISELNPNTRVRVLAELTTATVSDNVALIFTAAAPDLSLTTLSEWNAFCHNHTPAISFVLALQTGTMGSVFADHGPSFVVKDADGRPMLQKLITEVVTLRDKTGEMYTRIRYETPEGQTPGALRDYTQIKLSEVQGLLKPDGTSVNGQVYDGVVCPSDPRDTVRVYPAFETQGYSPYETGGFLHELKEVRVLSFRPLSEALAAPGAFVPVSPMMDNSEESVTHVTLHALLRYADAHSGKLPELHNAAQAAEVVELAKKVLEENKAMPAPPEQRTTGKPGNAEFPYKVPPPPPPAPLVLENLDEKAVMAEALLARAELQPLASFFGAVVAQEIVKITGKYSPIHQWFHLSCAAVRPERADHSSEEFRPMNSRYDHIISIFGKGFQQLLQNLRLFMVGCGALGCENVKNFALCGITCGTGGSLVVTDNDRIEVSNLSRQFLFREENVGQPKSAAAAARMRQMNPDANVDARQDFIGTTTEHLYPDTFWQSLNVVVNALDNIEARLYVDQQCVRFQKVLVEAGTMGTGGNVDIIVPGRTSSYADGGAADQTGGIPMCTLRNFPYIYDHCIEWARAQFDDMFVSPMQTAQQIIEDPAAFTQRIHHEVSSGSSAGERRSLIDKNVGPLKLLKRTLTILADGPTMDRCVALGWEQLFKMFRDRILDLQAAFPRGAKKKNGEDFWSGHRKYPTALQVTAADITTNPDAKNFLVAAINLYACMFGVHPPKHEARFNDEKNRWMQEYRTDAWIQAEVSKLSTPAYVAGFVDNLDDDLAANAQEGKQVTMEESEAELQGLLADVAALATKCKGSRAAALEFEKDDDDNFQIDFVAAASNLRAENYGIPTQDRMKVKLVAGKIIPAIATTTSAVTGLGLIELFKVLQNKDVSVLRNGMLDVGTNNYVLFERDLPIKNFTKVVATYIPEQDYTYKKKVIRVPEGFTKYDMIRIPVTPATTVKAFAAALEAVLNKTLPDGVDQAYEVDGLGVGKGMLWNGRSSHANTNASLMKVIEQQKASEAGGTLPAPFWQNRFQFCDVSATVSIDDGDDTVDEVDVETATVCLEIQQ
# [3] = biological target: AMP-activated protein kinase, AMPK (Homo sapiens) (UniProt P54646+O43741+P54619+Q9UGJ0+Q9Y478+Q13131+Q9UGI9); experiment: AMP-dependent Kinase enzyme assay. An in vitro enzyme assay that detects ADP turnover that is directly proportional to AMPK activity. This uses naive AMPK that is activated during the assay with MK-8722; assay type: functional; details: 30 µM
# [4] = biological target: Sialic acid-binding Ig-like lectin 9 (Homo sapiens) (UniProt Q9Y336); experiment: Hs-Siglec9 ALPHAscreen SOP 20170721; details: 10 µM
# Trypanosoma cruzi = experiment: Trypanosoma cruzi phosphomannomutase and mannose-1-phosphate guanylyltransferase assay; assay type: functional; details: 10 µM
# [5] = biological target: T2, Arginase-2, mitochondrial (Homo sapiens) (UniProt P78540); experiment: in vitro enzyme assay to detect the production of urea directly proportional to the activity of Arginase II; assay type: functional; details: 33.3 µM; also: in the data most compounds retested in dose-response had high values
# T2 sequence (whole entry): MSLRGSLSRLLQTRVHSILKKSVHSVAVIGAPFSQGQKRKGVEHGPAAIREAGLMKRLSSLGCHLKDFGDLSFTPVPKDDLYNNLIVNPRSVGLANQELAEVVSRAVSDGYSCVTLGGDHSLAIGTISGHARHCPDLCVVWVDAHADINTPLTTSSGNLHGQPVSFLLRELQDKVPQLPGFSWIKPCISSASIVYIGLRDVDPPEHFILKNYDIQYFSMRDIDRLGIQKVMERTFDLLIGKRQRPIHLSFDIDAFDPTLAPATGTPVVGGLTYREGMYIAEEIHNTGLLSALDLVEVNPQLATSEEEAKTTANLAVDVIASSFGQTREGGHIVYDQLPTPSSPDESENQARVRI
# [6] = biological target: T3, Proteasome subunit beta (Trypanosoma cruzi) (UniProt O96673); experiment: Trypanosoma cruzi proteasome chymotrypsin-like activity (TcProtChymo) assay.; also: in the data most compounds retested in dose-response had high values; assay type: functional; details: 9.37 µM
# T3 sequence (whole entry): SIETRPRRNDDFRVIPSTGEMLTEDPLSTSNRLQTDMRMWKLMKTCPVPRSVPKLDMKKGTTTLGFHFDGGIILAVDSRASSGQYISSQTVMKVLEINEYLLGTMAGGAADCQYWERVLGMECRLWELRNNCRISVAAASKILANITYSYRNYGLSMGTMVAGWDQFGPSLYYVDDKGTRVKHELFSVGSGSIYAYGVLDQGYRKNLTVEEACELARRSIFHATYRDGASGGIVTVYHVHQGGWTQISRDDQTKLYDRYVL
# Homo sapiens = species on record: Homo sapiens; experiment: To identify inhibition of the IFN signalling (Jak-Stat) pathway via expression of an eGFP reporter gene under the control of an IFN-stimulated response element (ISRE) containing MxA promoter.; assay type: functional; details: 30 µM
# [7] = biological target: T4, Tyrosyl-tRNA synthetase, putative (Trypanosoma cruzi (strain CL Brener)) (UniProt Q4DSP6); experiment: Trypanosoma cruzi tyrosyl tRNA synthetase (TcYRS) _High Tyrosine SOP; assay type: functional; details: 30 µM; also: in the data most compounds retested in dose-response had high values
# T4 sequence (whole entry): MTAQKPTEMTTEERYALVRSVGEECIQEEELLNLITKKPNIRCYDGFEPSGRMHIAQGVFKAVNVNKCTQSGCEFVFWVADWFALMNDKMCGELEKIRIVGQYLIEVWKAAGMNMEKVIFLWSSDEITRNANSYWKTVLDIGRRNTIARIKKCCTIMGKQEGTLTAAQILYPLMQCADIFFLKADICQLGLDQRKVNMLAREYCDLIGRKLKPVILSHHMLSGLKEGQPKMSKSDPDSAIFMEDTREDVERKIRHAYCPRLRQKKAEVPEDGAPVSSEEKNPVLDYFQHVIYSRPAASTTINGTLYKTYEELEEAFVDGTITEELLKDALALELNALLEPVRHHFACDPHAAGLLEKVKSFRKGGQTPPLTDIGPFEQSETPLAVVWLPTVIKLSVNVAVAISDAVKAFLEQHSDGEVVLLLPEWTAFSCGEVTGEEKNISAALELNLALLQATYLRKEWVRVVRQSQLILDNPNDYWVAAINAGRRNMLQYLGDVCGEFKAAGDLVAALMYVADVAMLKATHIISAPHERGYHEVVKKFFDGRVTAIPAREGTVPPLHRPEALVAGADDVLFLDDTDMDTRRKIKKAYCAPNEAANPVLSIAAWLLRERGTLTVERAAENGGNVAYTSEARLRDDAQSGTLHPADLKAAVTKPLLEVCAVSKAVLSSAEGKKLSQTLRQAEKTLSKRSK
# [8] = biological target: T4, Tyrosyl-tRNA synthetase, putative (Trypanosoma cruzi (strain CL Brener)); experiment: Trypanosoma cruzi tyrosyl tRNA synthetase (TcYRS) SOP; assay type: functional; details: 30 µM
# [9] = biological target: Chromo domain-containing protein 1 (Saccharomyces cerevisiae (strain ATCC 204508 / S288c) (Baker's yeast)) (UniProt P32657); experiment: ScCHD-1 Enzyme Inhibition Assay; assay type: functional; details: 30 µM; also: in the data most compounds retested in dose-response had high values
# Sequence of Chromo domain-containing protein 1 (Saccharomyces cerevisiae (strain ATCC 204508 / S288c) (Baker's yeast)) (P32657 whole entry, the tested form may be a part): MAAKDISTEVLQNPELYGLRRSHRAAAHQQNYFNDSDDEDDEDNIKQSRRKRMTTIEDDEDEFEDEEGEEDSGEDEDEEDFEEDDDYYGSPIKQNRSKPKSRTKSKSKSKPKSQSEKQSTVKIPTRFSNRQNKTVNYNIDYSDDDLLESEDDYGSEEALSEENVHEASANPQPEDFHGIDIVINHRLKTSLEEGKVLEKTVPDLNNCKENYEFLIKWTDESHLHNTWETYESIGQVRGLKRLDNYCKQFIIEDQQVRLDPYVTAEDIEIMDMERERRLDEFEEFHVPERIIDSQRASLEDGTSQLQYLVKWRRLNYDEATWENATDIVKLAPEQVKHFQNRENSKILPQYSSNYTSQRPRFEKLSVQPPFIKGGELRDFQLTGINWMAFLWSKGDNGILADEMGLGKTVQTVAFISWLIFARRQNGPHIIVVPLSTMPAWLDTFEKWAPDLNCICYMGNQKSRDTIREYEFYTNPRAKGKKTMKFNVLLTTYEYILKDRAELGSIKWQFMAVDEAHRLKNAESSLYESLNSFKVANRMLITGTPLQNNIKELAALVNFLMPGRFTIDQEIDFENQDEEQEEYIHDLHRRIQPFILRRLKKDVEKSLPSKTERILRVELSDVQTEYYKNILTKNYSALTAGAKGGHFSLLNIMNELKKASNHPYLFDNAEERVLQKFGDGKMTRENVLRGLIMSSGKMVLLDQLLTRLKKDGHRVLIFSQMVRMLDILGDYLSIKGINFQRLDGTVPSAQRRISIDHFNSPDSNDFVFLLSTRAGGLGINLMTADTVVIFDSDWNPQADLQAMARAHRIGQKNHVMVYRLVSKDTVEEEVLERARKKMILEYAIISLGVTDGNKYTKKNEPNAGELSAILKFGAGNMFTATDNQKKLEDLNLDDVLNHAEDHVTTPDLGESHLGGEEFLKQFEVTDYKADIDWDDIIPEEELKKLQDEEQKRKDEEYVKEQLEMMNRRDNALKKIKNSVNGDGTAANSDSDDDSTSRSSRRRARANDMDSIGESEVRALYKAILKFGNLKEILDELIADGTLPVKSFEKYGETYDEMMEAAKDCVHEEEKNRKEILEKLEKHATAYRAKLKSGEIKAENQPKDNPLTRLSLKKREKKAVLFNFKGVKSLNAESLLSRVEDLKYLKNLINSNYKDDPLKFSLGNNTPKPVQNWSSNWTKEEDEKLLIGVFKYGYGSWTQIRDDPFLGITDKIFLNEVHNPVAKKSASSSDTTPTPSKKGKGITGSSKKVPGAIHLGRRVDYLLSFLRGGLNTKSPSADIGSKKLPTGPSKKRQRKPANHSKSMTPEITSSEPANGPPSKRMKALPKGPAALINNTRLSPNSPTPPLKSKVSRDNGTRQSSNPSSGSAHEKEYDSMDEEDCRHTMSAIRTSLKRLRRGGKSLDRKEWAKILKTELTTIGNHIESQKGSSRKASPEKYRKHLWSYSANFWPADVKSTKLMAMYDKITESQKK
# Sequence of Protein translocase subunit SecA (Escherichia coli (strain K12)) (P10408 whole entry): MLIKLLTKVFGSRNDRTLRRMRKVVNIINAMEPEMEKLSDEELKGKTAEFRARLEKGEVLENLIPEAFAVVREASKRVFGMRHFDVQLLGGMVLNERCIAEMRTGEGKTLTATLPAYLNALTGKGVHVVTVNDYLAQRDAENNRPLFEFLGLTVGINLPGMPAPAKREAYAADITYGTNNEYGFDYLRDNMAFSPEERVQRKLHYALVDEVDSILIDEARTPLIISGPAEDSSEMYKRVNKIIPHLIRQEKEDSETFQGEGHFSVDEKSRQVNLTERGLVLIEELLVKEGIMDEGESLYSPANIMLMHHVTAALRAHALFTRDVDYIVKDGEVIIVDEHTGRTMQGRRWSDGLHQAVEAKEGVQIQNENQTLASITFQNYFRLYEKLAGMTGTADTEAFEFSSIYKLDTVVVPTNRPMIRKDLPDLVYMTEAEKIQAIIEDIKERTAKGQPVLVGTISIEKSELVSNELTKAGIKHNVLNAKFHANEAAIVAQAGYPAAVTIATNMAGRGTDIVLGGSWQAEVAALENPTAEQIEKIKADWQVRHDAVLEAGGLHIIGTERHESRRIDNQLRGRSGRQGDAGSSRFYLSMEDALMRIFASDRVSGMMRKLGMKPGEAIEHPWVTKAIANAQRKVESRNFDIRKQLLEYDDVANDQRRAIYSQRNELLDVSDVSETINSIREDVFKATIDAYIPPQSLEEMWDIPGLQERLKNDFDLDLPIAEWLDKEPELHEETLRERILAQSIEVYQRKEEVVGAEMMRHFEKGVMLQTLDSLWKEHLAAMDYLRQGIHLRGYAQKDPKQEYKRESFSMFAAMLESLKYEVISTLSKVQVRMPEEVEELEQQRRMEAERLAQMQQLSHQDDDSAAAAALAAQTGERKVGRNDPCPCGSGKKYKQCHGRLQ
# Sequence of Sialic acid-binding Ig-like lectin 9 (Homo sapiens) (Q9Y336 whole entry): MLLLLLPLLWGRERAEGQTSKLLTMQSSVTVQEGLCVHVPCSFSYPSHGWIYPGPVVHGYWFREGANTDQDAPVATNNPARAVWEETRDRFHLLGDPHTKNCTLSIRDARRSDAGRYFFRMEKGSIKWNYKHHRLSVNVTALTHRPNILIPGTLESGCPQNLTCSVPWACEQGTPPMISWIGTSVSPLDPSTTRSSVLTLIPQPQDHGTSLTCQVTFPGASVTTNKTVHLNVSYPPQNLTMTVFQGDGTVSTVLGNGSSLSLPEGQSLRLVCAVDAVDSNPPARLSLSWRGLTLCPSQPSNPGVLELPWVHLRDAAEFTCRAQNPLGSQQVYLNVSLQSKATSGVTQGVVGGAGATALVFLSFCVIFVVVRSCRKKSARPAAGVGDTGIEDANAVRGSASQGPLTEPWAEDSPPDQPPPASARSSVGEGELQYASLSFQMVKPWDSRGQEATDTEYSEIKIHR
Structure (SMILES),Percent Effect [1],Percent Effect [2],Percent Effect [3],Percent Effect [4],Percent Effect (Trypanosoma cruzi),Percent Effect [5],Percent Effect [6],Percent Effect (Homo sapiens),Percent Effect [7],Percent Effect [8],Percent Effect [9]
CC(C)c1noc(CN2CCC3(CCCO3)CCC2=O)n1 (stereo not drawn),-8.4%,2.67%,0.336%,-1.54%,-3.8%,-0.521%,2.27%,25.6%,1.64%,6.17%,-6.74%
Cc1noc(NC(=O)c2ccc(Br)s2)n1,1.05%,-5.26%,14.6%,-3.75%,-5.13%,3.96%,9.39%,40.2%,-3.45%,1.24%,15.6%
c1cnc(-c2nc(CN3CCOC(Cn4cncn4)C3)cs2)nc1 (stereo not drawn),-3.88%,29.7%,-7.99%,-4.32%,-0.66%,-12.8%,9.91%,18.1%,1.48%,13.6%,-6.92%
CN(CC1CC1)C(=O)CN(Cc1cccc(O)c1)C1CCC(O)CC1 (stereo not drawn),-0.997%,-2.7%,-5.33%,8.92%,1.07%,24.6%,11.1%,12%,0%,1.24%,0.446%
Cn1nc(CNC(=O)c2ccc(Cl)cc2)c2c1CCOC2,-1.53%,2.6%,6.72%,8.57%,0.0986%,-3.23%,1.22%,5.87%,4.23%,6.41%,-3.86%
COCCN1CCN(C(=O)C2CC=CC2)Cc2cccnc21,-4.04%,8%,10.1%,4.75%,7.14%,-55.4%,10.4%,-18.4%,3.12%,17.5%,-7.24%
CN(C)C(=O)COC[C@]12COC[C@H]1CN(Cc1ccoc1)C2,-2.44%,2.7%,-3.89%,10.2%,5.77%,7.69%,2.49%,5.51%,4.3%,1.24%,-5.77%
COc1ccccc1C(O)CNCc1c(C(C)C)nn(C)c1N(C)C (stereo not drawn),-5.07%,15.6%,-1.45%,1.4%,1.31%,1.07%,4.9%,-5.4%,11.7%,14.6%,-10.1%
